Screening data deposited in PubChem by National Center for Advancing Translational Sciences (NCATS).
JMJD2A Tudor inh – blocks the human JMJD2A Tudor domain; O75164; AlphaScreen JMJD2A-Tudor / H3K4me3 peptide binding; Potency, µM (highest dose often 114 µM), actives largely listed as inhibitors; hit rate 4.4% among 390,000; AID 504339; further: nearly all actives have a fitted effect of over 50% in size
HP1b binding inh – blocks HP1-beta chromodomain binding to methylated histone tails | hit rate 0.56% among 390,000 | Potency, µM (top dose mostly 114 µM), most hits filed as inhibitors | AlphaScreen HP1-beta / biotin-H3K9me3 peptide binding | P83916; further: nearly all actives have a fitted effect of over 70% in size
Target sequence (P83916 whole entry, looked up): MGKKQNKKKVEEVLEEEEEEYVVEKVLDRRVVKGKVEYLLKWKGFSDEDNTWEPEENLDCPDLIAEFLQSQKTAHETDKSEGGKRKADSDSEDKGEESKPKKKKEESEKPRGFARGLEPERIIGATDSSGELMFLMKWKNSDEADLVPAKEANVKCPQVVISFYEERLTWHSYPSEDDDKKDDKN
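HP1-beta protein (50 nM final) preincubated 30 min at room temperature with biotinylated H3(1-18)K9me3 peptide (50 nM) in PBS pH 7.4, 0.01% Tween-20, then compound added for 30 min. AlphaScreen streptavidin donor/nickel chelate acceptor beads (10 ug/mL final), 30 min dark, luminescence read.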
G9a inh – blocks human histone lysine methyltransferase G9a. Q96KQ7. G9a H3K9 monomethylation, AlphaScreen, 2 h. Potency, µM (series often up to 102 µM), usual class: inhibitors. hit rate 8.8% among 350,000. AID 504332; further: nearly all actives have a fitted effect of over 75% in size
Target sequence (Q96KQ7 913-1193 limits assumed): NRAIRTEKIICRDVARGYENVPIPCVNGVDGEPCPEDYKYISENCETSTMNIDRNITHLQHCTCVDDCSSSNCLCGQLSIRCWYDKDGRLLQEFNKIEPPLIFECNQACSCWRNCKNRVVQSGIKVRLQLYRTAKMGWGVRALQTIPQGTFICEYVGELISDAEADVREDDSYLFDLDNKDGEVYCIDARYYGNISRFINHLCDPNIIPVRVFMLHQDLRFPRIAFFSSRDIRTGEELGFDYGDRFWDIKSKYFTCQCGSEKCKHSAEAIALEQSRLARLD
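Using a bead-based AlphaScreen, monomethylated H3K9 product from 2 h room-temperature reactions (G9a 20 nM, peptide 500 nM, SAM 20 uM) was detected with 0.5 ug/mL rabbit anti-H3K9me1 antibody.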
Sfp inh – inhibitors of Bacillus subtilis Sfp phosphopantetheinyl transferase | Q9F4F7 | Biochemical Sfp PPTase activity, qHTS | Potency, µM, hits mostly inhibitors | hit rate 3.5% among 310,000 | AID 1490;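 further: the enzyme is Sfp with the accession as filed and its product quenches rhodamine fluorescence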
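Reaction rates are the 30-min fluorescence difference (ex 525, em 598 nm) in wells containing 15 nM Sfp, 5 uM rhodamine-CoA and 12.5 uM BHQ-2-YbbR at pH 7.6 with 10 mM MgCl2.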
BAZ2B block – blocks human BAZ2B | Q9UIF8 | AlphaScreen BAZ2B-H3K14Ac peptide displacement | Potency, µM (titrated, usually from 114 µM), usual class: inhibitors | hit rate 4.4% among 360,000 | AID 504333; further: nearly all actives have a fitted effect of over 60% in size
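AlphaScreen luminescence quantifies BAZ2B engagement of H3K14Ac peptide; the protein and biotinylated peptide are both at 50 nM final, buffer PBS pH 7.4 with 0.01% Tween-20, all steps at room temperature.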
Of the large screens only hits and unclear results are named; the others gave an inactive call. An excerpt weighted towards active compounds, which were near 12% of everything screened. The call rests on the fitted dose curve; in most records, active means well fitted curve in the direction sought with a large enough effect; inconclusive means small, poorly fitted or top-dose-only effect, or another doubt; inactive means no such curve, though single readings can be large; an effect the other way counts as inactive or inconclusive.

CCN(CC)S(=O)(=O)c1ccc2c(c1)nc(SCn1nnc3ccccc3c1=O)n2CC	G9a inh 44.7µM
CCN(CC)CCOc1cccc(C(C)C)c1	JMJD2A Tudor inh 6.3µM, HP1b binding inh inconclusive, G9a inh inconclusive, BAZ2B block inconclusive
Cc1[nH]n(-c2ccccc2)c(=O)c1C(c1ccc(C(=O)O)cc1)c1c(C)[nH]n(-c2ccccc2)c1=O	none
Cc1cccc(Nc2nc(-c3ccc(O)cc3O)cs2)n1	JMJD2A Tudor inh inconclusive, G9a inh 50µM, Sfp inh inconclusive, BAZ2B block inconclusive
N#Cc1ccc[n+](CC(=O)c2ccc(NC(=O)c3ccccc3)cc2)c1	G9a inh 44.7µM
COc1ccc(C(CNC(=O)c2cc(S(=O)(=O)NCc3ccco3)ccc2C)N(C)C)cc1 (stereo not drawn)	none (no result: G9a inh, Sfp inh, BAZ2B block)
COc1ccc2c(c1)nc(SCC(=O)c1cccs1)n2C	JMJD2A Tudor inh 79µM, G9a inh 45µM, Sfp inh 89µM
Cc1csc(NC(=O)c2ccc3nc[nH]c3c2)n1	none
O=C(c1cccc(Cl)c1)N1CCN(C2CCCCCC2)CC1	JMJD2A Tudor inh 7.94µM, HP1b binding inh 25.1µM, G9a inh 20µM, BAZ2B block 44.7µM
COc1ccc(Cl)cc1NC(=O)Cn1cc2c(n1)CCC(C)C2 (stereo not drawn)	none (no result: Sfp inh)
COc1ccc(S(=O)(=O)N2CCC(N3CCN(Cc4ccccc4)CC3)CC2)cc1	JMJD2A Tudor inh 5.6µM, HP1b binding inh inconclusive, G9a inh 22µM, Sfp inh inconclusive, BAZ2B block 25µM
COc1ccc(-c2nc3ccccc3s2)cc1NC(=O)c1cccc([N+](=O)[O-])c1C	none (no result: Sfp inh)
CCOc1ccc(-n2ccnc(SCC(=O)Nc3ccc(OC)cc3OC)c2=O)cc1	JMJD2A Tudor inh inconclusive, G9a inh 35µM, BAZ2B block inconclusive (no result: Sfp inh)
Cc1ccc(NCC(=O)N=Nc2c(O)n(C)c3ccccc23)cc1	Sfp inh inconclusive, BAZ2B block 17.8µM (no result: G9a inh)
COc1ccc(NS(=O)(=O)c2ccc(N3CCOCC3)c(NC(=O)C(C)C)c2)cc1	none (no result: BAZ2B block)
Cc1ccc(NC(=O)CN2C(=O)S/C(=C\c3cc(C)n(-c4ccc(C(=O)O)cc4)c3C)C2=O)cc1	JMJD2A Tudor inh inconclusive, BAZ2B block 50.1µM (no result: G9a inh)
CCOC(=O)COn1c(=O)c(-c2ccc(OC)c(OC)c2)[n+]([O-])c2ccccc21	G9a inh 22µM, Sfp inh inconclusive (no result: JMJD2A Tudor inh, HP1b binding inh)
CC(=O)N1CCC2(CC1)CCN(C(c1ccccc1)c1ccccc1)CC2	none (no result: JMJD2A Tudor inh, HP1b binding inh, BAZ2B block)
Cc1ccc(/C=N/NC(=O)c2cc(-c3ccccc3)nc3ccccc23)o1	JMJD2A Tudor inh inconclusive, Sfp inh 50µM, BAZ2B block inconclusive
O=C(Nc1ccc2c(c1)OCO2)NC1(C(F)(F)F)Oc2ccccc2O1	G9a inh 6.31µM
CCCCn1c(SCC(=O)c2ccc3c(c2)OCCO3)nnc1-c1ccoc1C	JMJD2A Tudor inh inconclusive, G9a inh inconclusive, BAZ2B block 89µM
COCCNC(=O)c1cnn2c1NC(c1ccco1)CC2C(F)(F)F (stereo not drawn)	none
COc1ccc(N2CCN(C(=O)COCc3cc(-c4ccc5c(c4)OCO5)on3)CC2)cc1	G9a inh 14µM, BAZ2B block inconclusive
Fc1cc2[nH]c(=S)[nH]c2cc1Cl	G9a inh 6.3µM
COc1ccc(CCC(=O)NCc2nc3cccnc3n2Cc2ccc(OC)cc2)cc1	none (no result: Sfp inh)
Cc1cccc(CN2CCN(C(=S)Nc3ccccc3)CC2)c1	none (no result: G9a inh)
O=C1C2C3C=CC(CC3)C2C(=O)N1/N=C/c1c(O)ccc2ccccc12 (stereo not drawn)	G9a inh 25µM
CC(=O)c1cccc(NC(=O)COC(=O)c2ccccn2)c1	BAZ2B block inconclusive
CCn1ccc2cc(S(=O)(=O)N3CCCN(C(=O)Nc4cc(Cl)ccc4C)CC3)ccc21	none (no result: Sfp inh)
CCN(CC)C(=O)Cn1c(=O)n(Cc2ccc(C(=O)NCc3ccccc3Cl)cc2)c(=O)c2ccccc21	none (no result: Sfp inh)
CCOC(=O)c1ccc(N2C(=O)c3n[nH]c(-c4ccco4)c3C2c2ccccc2OC)cc1 (stereo not drawn)	JMJD2A Tudor inh inconclusive, G9a inh 13µM (no result: Sfp inh, BAZ2B block)
O=C(O)c1ccccc1O	none
COc1ccc(-c2nc(CN3CCC(C(=O)NC4CCCC4)CC3)c(C)o2)cc1OC	none
O=C(C1CCCCN1S(=O)(=O)c1ccccc1)N1CCN(Cc2ccccc2)CC1 (stereo not drawn)	G9a inh inconclusive
Cn1c(-c2cccc3ccccc23)n[nH]c1=S	JMJD2A Tudor inh 20µM, G9a inh 5.01µM
N#Cc1c(SCC(=O)Nc2nc3ccc(Br)cc3s2)sc2c(O)cc(=O)[nH]c12	JMJD2A Tudor inh 25µM, HP1b binding inh 22µM, G9a inh 40µM, BAZ2B block 20µM
